# Results taken from ChEMBL document CHEMBL1157539, “Thousands of chemical starting points for antimalarial lead identification” (Nature, 2010).
# Key:
# Format in all cases: functional
# Plasmodium falciparum [1] = assay: GSK_TCMDC: Inhibition of Plasmodium falciparum 3D7 in whole red blood cells, using parasite LDH activity as an index of growth. Test compounds present at 2uM
# Plasmodium falciparum [2] = assay: GSK_TCMDC: Inhibition of Plasmodium falciparum Dd2 in whole red blood cells, using parasite LDH activity as an index of growth. Test compounds present at 2uM
# HepG2 = assay: GSK_TCMDC: Percent inhibition of human HepG2 cell line. Test compounds present at 10uM.
Structure (SMILES),Inhibition (Plasmodium falciparum [1]) [%],Inhibition (Plasmodium falciparum [2]) [%],Inhibition (HepG2) [%]
CCOc1ccccc1C=CC(=O)Nc1ccc2nc(N3CCN(C)CC3)cc(C)c2c1,100,91,16
COc1cc(NC(=O)N2CCOC(CCN3CCC4(CCc5ccccc54)CC3)(c3ccc(Cl)c(Cl)c3)C2)cc(OC)c1OC (stereo not drawn),94,67,17
CCCNCc1ccc(-c2ccc(CN(CCOC)C(=O)c3cccc(C#N)c3)cc2)nc1.O=C(O)C(F)(F)F,84,14,0
CN(C)Cc1cccc(-c2ccc(NC(=O)c3ccc4c(=O)n(C5CCCCC5)cnc4c3)cc2)c1,96,53,92
Cc1c2ccc(N(C)c3ccnc(Nc4ccc5c(c4)nc(NC(C)C)n5C)n3)cc2nn1C.Cl,100,100,2
CCCc1cc(C(=O)N[C@@H](Cc2ccccc2)[C@H](O)CNC(C)(C)c2cccc(OC)c2)c(F)c(N2CCCC2=O)c1.O=CO,98,98,7
COc1ccc2nccc([C@@H](O)CN3CCC(NC(=O)/C=C/c4c[nH]c5c(C)cccc45)CC3)c2c1,100,88,23
N#Cc1cccc(C(=O)Nc2cccc(-c3cccc(CN4CCNCC4)c3)c2)c1.O=C(O)C(F)(F)F,89,10,37
COc1ccc(NC(=O)c2ccc(-c3nc(-c4ccccc4)cs3)cc2)cc1N1CCN(C)CC1.O=C(O)C(=O)O,93,13,17
O=C(O)c1cc(OCC(O)COc2ccc(O)c(C(=O)O)c2)ccc1O,99,6,9
CCC(C)NC(=O)CN1CN(c2ccccc2)C2(CCN(C(=O)c3ccc(C(C)(C)C)cc3)CC2)C1=O (stereo not drawn),100,100,0
Cc1cccc2nc(-c3cccc(-c4ccc(NC(=O)c5c[nH]cn5)cc4)c3)[nH]c12,100,48,8
Cl.O=C(Nc1ccc2c(c1)CCNCC2)c1ccc(-c2ccc(Cl)cc2)cc1,96,38,71
O=C(O)C(F)(F)F.c1cnc2ccc(NCc3ccc(-c4ccc(CNC5CCCC5)cc4)cc3)cc2c1,97,21,27
Fc1cccc(Nc2nc(NCc3ccc(OCc4ccccc4)cc3)nc(Nc3cccc(F)c3)n2)c1,84,14,5
FC(F)(F)c1ccc2[nH]ccc(=NN=Cc3cccnc3)c2c1,100,40,0
COc1cccc2cc(C(=O)N[C@@H](CC(C)C)C(=O)N[C@H](C=NN3CCCC3=O)Cc3ccccc3)oc12,96,80,5
c1cncc(CN2CCCN(c3ccc4c(c3)CCN(Cc3ccc(-c5ncc[nH]5)cc3)CC4)CC2)c1,99,33,7
COc1cc(-n2cnc3cc(-c4ccc(Cl)cc4)sc3c2=O)ccc1OCCN1CCC(c2cccc(NC(C)=O)c2)CC1.O=C(O)/C=C\C(=O)O,99,80,61
CCN(CC)CCN(Cc1ccc(-c2ccc(Cl)s2)cc1)C(=O)Cn1c(CCc2cccc(F)c2F)nc(=O)c2ccccc21.O=C(O)C(O)C(O)C(=O)O,96,27,24
CCc1cn2c3c(cc(C(=O)N[C@@H](Cc4cccc(F)c4)[C@H](O)CNC4CC4)cc13)N(C)S(=O)(=O)CC2.O=CO,98,98,2
COC(=O)c1cccc(CN(CCC(O)(C(F)(F)F)C(F)(F)F)C(=O)CC2CCCC2)c1,98,53,0
CC(=O)N1Cc2ccccc2C1=O,97,0,10
O=C(Nc1ccc(N2CCCCC2)c(Cl)c1)c1ccc(Br)o1,94,94,0
CC(=O)N(C)c1cccc(C(=O)Nc2cccc(-c3ccc(-c4nc5cc(C(F)(F)F)ccc5[nH]4)cc3)c2)c1,90,31,63
CCNc1cc(C(=O)N[C@@H](Cc2ccccc2)[C@H](O)CNC2(CC(C)C)CC2)cc(N2CCCCS2(=O)=O)c1.Cl,87,29,0
